Most compounds without a hit are left out; they make up all but 12% or so of the library.
Pf growth 48h – P. falciparum growth inhibition at 48 hours (one generation); 5.9% of 310,000 active; Potency, µM (series often up to 28.7 µM), actives largely listed as inhibitors; P. falciparum luciferase growth in erythrocytes, 48 h
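Parasite viability was followed by luminescence of a genomically integrated firefly luciferase. Cultures held 0.1% parasitemia at 2% hematocrit (final), incubated under 5% CO2 at 37 C.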
Pf growth 96h – inhibits malaria parasite growth, 96 h; P. falciparum luciferase reporter growth, 96 h; Potency, µM (series often up to 28.7 µM), hits mostly inhibitors; 6.9% of 320,000 active
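Cell-based qHTS: luciferase-tagged P. falciparum in erythrocytes (2% hematocrit, 0.05% parasitemia final) incubated with compounds for 96 hours, 37 C, 5% CO2; luciferase detection reagent then added and luminescence measured.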
AmpC inh no detg – blocks E. coli AmpC beta-lactamase in detergent-free assay; P00811; AmpC nitrocefin hydrolysis, absorbance 480 nm, 0.0001% Triton; Potency, µM (doses to about 57.1 µM), hits mostly inhibitors; 0.52% of 330,000 active; note: nearly all actives have a fitted effect of over 20% in size
Target sequence (P00811 whole entry, looked up): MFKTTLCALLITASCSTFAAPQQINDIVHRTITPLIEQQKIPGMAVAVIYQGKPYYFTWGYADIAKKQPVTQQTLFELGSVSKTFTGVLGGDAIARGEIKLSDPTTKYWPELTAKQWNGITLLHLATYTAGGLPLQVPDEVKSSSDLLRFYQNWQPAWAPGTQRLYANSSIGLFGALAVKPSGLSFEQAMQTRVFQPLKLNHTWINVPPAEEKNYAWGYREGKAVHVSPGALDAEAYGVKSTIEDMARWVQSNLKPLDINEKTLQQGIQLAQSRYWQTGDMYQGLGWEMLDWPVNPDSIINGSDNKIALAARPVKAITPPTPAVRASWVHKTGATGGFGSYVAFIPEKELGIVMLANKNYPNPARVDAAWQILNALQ
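20 mM phosphate pH 7.0 + 0.01% (detergent screen) or 0.0001% Triton X-100; 5.3 nM AmpC reagent; cpd preinc 15 min RT; nitrocefin (800 uM stock) to start; A480 q20 s × 4 min; Activity was normalised to no-enzyme and no-compound control wells.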
Sm TGR block – blocks Schistosoma mansoni thioredoxin glutathione reductase. Q962Y6. purified TGR, DTNB reduction, TNB absorbance 405 nm. Potency, µM (series often up to 114 µM), actives largely listed as inhibitors. 3% of 360,000 active; note: nearly all actives have a fitted effect of over 60% in size
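Kinetic colorimetric format: TGR-catalysed, NADPH-driven DTNB reduction monitored via TNB absorbance. Enzyme dispensed at 20 nM; compound exposure 15 min at room temperature before reaction start.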
SARS PLpro yeast – SARS-CoV PLP inhibition in yeast | S. cerevisiae expressing SARS-CoV PLpro, growth rescue | Potency, µM (doses to about 32.9 µM), most hits filed as activators | 0.19% of 330,000 active | AID 485353; calls by dose curve; note: nearly all actives have a fitted effect of over 55% in size
AmpC detergent – blocks E. coli AmpC beta-lactamase in detergent assay | Potency, µM (series often up to 114 µM), most hits filed as inhibitors | 0.041% of 370,000 active | P00811 | AmpC hydrolysis of nitrocefin, absorbance 480 nm, 0.01% Triton; note: nearly all actives have a fitted effect of over 25% in size
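20 mM phosphate pH 7.0 + 0.01% (detergent screen) or 0.0001% Triton X-100; 5.3 nM AmpC reagent; cpd preinc 15 min RT; nitrocefin (800 uM stock) to start; A480 q20 s × 4 min; Activity was normalised to no-enzyme and no-compound control wells.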
A number is an active result; n = inactive; u = inconclusive; x = no result given. Unless noted, calls come from the whole dose curve; as a rule, active = well fitted curve in the direction sought with a large enough effect; inconclusive = small, poorly fitted or top-dose-only effect, or another doubt; inactive = no such curve, though single readings can be large; an effect the other way counts as inactive or inconclusive.

SMILES | Pf growth 48h | Pf growth 96h | AmpC inh no detg | Sm TGR block | SARS PLpro yeast | AmpC detergent
Cc1ccc(C(=O)COC(=O)CCC(=O)Nc2ccc(Oc3cc(C)ccc3C(C)C)cc2)cc1 | x | x | x | n | x | n
CCOCCCNC(=S)N1CCN(c2nc(-c3ccc(F)cc3)cs2)CC1 | 9.28µM | u | n | n | n | n
CCOC(=O)c1ccc(CC(=O)c2oc3cc(O)ccc3c2C)o1 | u | u | n | 28µM | n | u
COc1cc2cnc(-c3ccccc3)c(-c3cccc(C(F)(F)F)c3)c2cc1OC | u | u | n | n | n | n
CCN(CC)S(=O)(=O)c1ccc(Nc2cc(C)nc3ncnn23)cc1 | 15µM | u | n | n | n | u
Cc1noc(-c2ccc(-c3noc(-c4ccccc4)n3)cc2)n1 | x | x | x | n | x | n
O=Nc1c(-c2ccccc2)cc2ccccn12 | 4.7µM | 9.3µM | n | n | n | n
Cc1cccc(-n2ncc(C(=O)N3CCN(Cc4ccccc4)CC3)c2C2CCN(C(=O)OC(C)(C)C)CC2)c1 | x | x | x | n | x | n
COc1cc(C(=O)N/N=C(\Cc2ncc[nH]2)c2ccccc2)cc(OC)c1OC | u | n | n | n | n | n
COc1ccc(CNc2ccc3cc(S(=O)(=O)N4CCCCC4)ccc3n2)cc1 | x | x | x | n | x | n
CCCCOc1ccc2c(c1)/C(=C(\C(Cl)=C(Cl)Cl)[N+](=O)[O-])N2 | u | n | n | n | n | n
COc1ccc(C)cc1N(CC(=O)NCCSCc1ccco1)S(=O)(=O)c1ccc(C)cc1 | n | n | n | 31.6µM | n | n
CCOC(=O)N1CCN(C(=O)c2ccccc2NC(=O)c2ccc(C(C)(C)C)cc2)CC1 | 10.4µM | u | n | n | n | n
COc1ccc(/C=N/NC(=O)c2nn(-c3ccc(Cl)cc3)c(=O)c3c(N)scc23)cc1 | x | 8.3µM | n | n | n | n
COc1ccc(C2C(C(=O)c3ccccc3)=C(C)Nc3nc4ccccc4n32)cc1OC (stereo not drawn) | n | 3.3µM | n | n | n | u
CC12CN3CC(C)(CN(C1)C3c1ccc(Cl)cc1Cl)C2O (stereo not drawn) | n | n | n | n | n | n
COCCn1c(C)cc(O)c(C(=O)Nc2cccc(Cl)c2)c1=O | n | u | n | n | n | n
O=c1c(Cc2ccccc2)c(O)c2cccc3c4c(n1c23)CCCC4 | n | n | 7.94µM | n | n | n
COc1cccc(O)c1CN1CCCC(C(=O)c2ccccc2SC)C1 (stereo not drawn) | u | n | n | n | n | n
O=C(c1cc2ccccc2oc1=O)N(Cc1ccco1)C1CCS(=O)(=O)C1 (stereo not drawn) | n | n | n | 16µM | n | n
NC(=O)Cn1c(=O)n(Cc2ccco2)c(=O)c2c3c(sc21)CCCCC3 | u | n | n | 7.08µM | u | n
CC(=O)NCCOc1nc(N(C)C)nc(N2CCCCC2)n1 | n | n | n | n | n | n
C/C(=N\Nc1ccc(S(=O)(=O)Nc2ccccc2)cc1[N+](=O)[O-])c1ccncc1 | 10µM | u | n | x | n | n
N#Cc1c(NC(=S)NC(=O)c2ccccc2)sc2c1CCC2 | n | n | n | 4µM | n | n
Nc1nn(S(=O)(=O)c2cccc3nsnc23)cc1-c1ccc(Br)cc1 | u | x | 20µM | n | n | u
SMILES | Pf growth 48h | Pf growth 96h | AmpC inh no detg | Sm TGR block | SARS PLpro yeast | AmpC detergent
COc1ccc(/C=C/C(=O)Nc2cccc(S(=O)(=O)NC3=NCCCCC3)c2)c(OC)c1 | u | u | n | n | n | u
COc1ccc(OC)c(N=c2ssnc2Cl)c1 | n | 1.65µM | n | 56.2µM | n | n
CSc1ncc2c(n1)-c1ccccc1N(Cc1ccccc1)S2(=O)=O | x | x | x | n | x | u
Cc1ccc(-n2nnnc2SCC(=O)c2c(N)n(C3CC3)c(=O)[nH]c2=O)c(C)c1 | 10.4µM | 5.86µM | n | n | n | n
COc1cccc(-c2cc(C(=O)N3CCN(S(=O)(=O)c4ccc(Br)cc4)CC3)[nH]n2)c1 | n | 13µM | n | n | n | n
COc1ccc(-c2sc3ccc(OC)cc3c2-c2ccc(OC)c(F)c2)cc1 | u | n | n | n | n | n
CN(Cc1ccccc1)C(=O)CCCn1c(=O)[nH]c2cc(Cl)ccc2c1=O | x | 15µM | n | n | n | u
CC(C)c1onc(C(=O)N(C)Cc2ccccc2)c1[N+](=O)[O-] | u | u | n | n | n | n
COc1cc2c3c(c1)c(N=NC(N)=S)c(O)n3C(C)(C)C=C2C | 10µM | 6.6µM | n | n | n | n
O=C(Nc1nc2c(F)cccc2s1)c1ccc2c(c1)OCCO2 | x | x | x | n | x | n
CCOC(=O)CCCCC(=O)c1[nH]c(=O)[nH]c1CSc1nc2ccccc2[nH]1 | u | n | n | 3.2µM | n | n
COc1cc2[nH]c(=O)n(CCCCCC(=O)N3CCN(c4ccc(Cl)cc4)CC3)c(=O)c2cc1OC | x | x | x | n | x | u
Nc1nc(N2CCN(Cc3ccccc3)CC2)n[nH]1 | n | n | n | x | n | n
COc1cc(OC)c(C2=NOC(C(=O)Nc3c(C)nn(CC(=O)N4CCCC4)c3C)C2)cc1Cl (stereo not drawn) | n | 5.86µM | n | n | n | n
NC(=O)/C(=C/c1ccco1)C(N)=S | n | n | n | u | n | n
C1CCN(c2c3c(nc4nnnn24)CCCC3)CC1 | n | 10.4µM | n | n | n | n
Cc1ccc(C(=O)Nc2ccccc2N2CCOCC2)cc1S(=O)(=O)N1CCOCC1 | 13.1µM | u | n | n | n | n
O=C1c2oc3ccccc3c(=O)c2C(c2cccc(Br)c2)N1Cc1ccco1 (stereo not drawn) | n | 0.37µM | n | n | n | n
O=C(CCNC(=O)c1ccc(Br)cc1)NCc1ccco1 | n | n | n | n | n | n
CCOc1ccc(-c2cc(C(=O)N3CCN(C)CC3)c3ccccc3n2)cc1 | n | x | n | n | n | n
CC(C)c1ccc(NC(=O)CSC2=Nc3ccccc3C3=NC(CC(=O)NCc4ccco4)C(=O)N23)cc1 (stereo not drawn) | x | x | x | n | x | n
Fc1ccc(NC(=S)Nc2cccc(Cl)c2)cc1 | n | n | n | u | n | n
